Tau fibril ThT: tau fibrillization inhibition (ThT binding); recombinant tau K18 P301L, heparin-induced fibrillization, ThT fluorescence; Potency, µM (titrated, usually from 57.4 µM), most hits filed as inhibitors; 2.1% of 270,000 active; note: nearly all actives have a fitted effect of over 55% in size
Target sequence (P10636 561-689 P618L limits assumed): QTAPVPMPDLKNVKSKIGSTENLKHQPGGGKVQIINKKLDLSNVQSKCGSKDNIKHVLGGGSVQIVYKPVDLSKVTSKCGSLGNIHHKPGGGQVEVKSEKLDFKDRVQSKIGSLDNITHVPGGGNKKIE
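Heparin-induced (20 uM) aggregation of recombinant human K18 P301L tau, 15 uM unlabeled with 0.24 uM labeled, pH 7 acetate buffer, 6 hr at 37 C with compound. Fibrils quantified by 30 uM ThT fluorescence after 1 hr ambient incubation.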
TRb SRC2 PPI: inhibitors of human thyroid hormone receptor beta-SRC2 interaction | P10828 | TRbeta-SRC2 peptide binding, fluorescence polarization; receptor liganded with 1 µM T3 | Potency, µM (top dose mostly 106 µM), usual class: inhibitors | 0.065% of 280,000 active; note: nearly all actives have a fitted effect of over 50% in size
Target sequence (P10828 whole entry, looked up): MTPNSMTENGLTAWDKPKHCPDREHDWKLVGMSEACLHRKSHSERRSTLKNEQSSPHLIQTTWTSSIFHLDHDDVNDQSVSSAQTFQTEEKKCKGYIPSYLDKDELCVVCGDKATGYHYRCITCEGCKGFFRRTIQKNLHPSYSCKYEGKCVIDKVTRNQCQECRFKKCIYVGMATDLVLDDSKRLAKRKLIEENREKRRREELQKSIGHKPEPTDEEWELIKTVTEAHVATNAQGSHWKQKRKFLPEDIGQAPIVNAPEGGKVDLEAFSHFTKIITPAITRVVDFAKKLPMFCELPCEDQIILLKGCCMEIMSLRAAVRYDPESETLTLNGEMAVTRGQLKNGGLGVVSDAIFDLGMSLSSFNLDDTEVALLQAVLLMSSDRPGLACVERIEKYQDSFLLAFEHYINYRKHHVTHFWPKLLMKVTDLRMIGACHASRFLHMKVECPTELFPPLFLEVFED
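Each compound concentration gave % activity, normalized to unbound and bound Texas Red SRC2 controls, from polarization read after 5 hr ambient incubation with T3-loaded human TRb LBD.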
TexasRed fluor: alters Texas Red total fluorescence, flagging assay interference; TRb/SRC2 Texas Red total fluorescence interference; Potency, µM (doses to about 106 µM); 0.29% of 280,000 active; AID 1479; active = well fitted curve in either direction with a large enough effect; inconclusive = small, poorly fitted or top-dose-only effect
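Flags fluorescent or light-absorbing compounds by total fluorescence, S + 2P, at 555 nm excitation and 632 nm emission. Mixture: 20 nM Texas Red SRC2 peptide, 0.6 uM human TRb LBD, 1 uM T3, 5% DMSO; compound exposure 5 h at ambient temperature.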
Tau fluor cs: counter-screen for tau fibril formation inhibitors; AID 1463; Potency, µM (series often up to 57.7 µM); 0.93% of 280,000 active; tau K18 P301L Alexa594 fluorescence, heparin fibrillization; note: nearly all actives have a fitted effect of over 55% in size
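Human tau K18 P301L (15 uM unlabeled, 0.24 uM Alexa 594-labeled) in 100 mM sodium acetate pH 7 with 20 uM heparin, 6 hr at 37 C. ThT 30 uM added, 1 hr ambient; Alexa 594 FP and total fluorescence read at 555/632 nm.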
Tau FP inhib: tau fibrillization inhibition (FP). AID 1468. P10636. K18 P301L tau heparin fibrillization, Alexa594 FP, 6 h. 0.39% of 280,000 active. Potency, µM (highest dose often 57.7 µM), most hits filed as inhibitors; note: nearly all actives have a fitted effect of over 55% in size
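Steps: dispense K18 P301L tau (15 uM plus 0.24 uM Alexa 594 tracer, final) in pH 7 sodium acetate; add compound; add heparin (20 uM final); incubate 6 hr, 37 C; add ThT (30 uM final); after 1 hr ambient, read FP.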
PNC inhibitor: perinucleolar compartment assembly inhibition; PC3M PTB-GFP, PNC prevalence imaging, 16 h; active compounds read low; activity change (PNC), negative = inhibition, % at 10 µM; 3.1% of 140,000 active;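 active = readout at or below -70, meaning at least 70% loss of cells showing the perinucleolar compartment, a nuclear body marking cancer cells; inconclusive = readout between -30 and a set limit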
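Compounds are pinned in duplicate onto adhered PC3M cells stably expressing GFP-tagged PTB and incubated 16 h at 37 C. Cells are then fixed, nuclei stained with Hoechst, and PNC-positive cells counted.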
Hits are given with their value; n = inactive; u = inconclusive; x = no result given; ! = a repeat was not active; [ ] = dose if it differs, or a comment. This is a sample that favours compounds with a hit; in the whole collection about 4.6% have one here. Unless noted, calls come from the whole dose curve; as a rule, active = well fitted curve in the direction sought with a large enough effect; inconclusive = small, poorly fitted or top-dose-only effect, or another doubt; inactive = no such curve, though single readings can be large; an effect the other way counts as inactive or inconclusive.

SMILES | Tau fibril ThT | TRb SRC2 PPI | TexasRed fluor | Tau fluor cs | Tau FP inhib | PNC inhibitor
Cc1ccc(C)c(OCCCC(=O)Nc2ccc(N3CCOCC3)cc2)c1 | u | n | n | n | n | -84
O=C(CCNc1ccc(Cl)cc1)c1cccs1 | u | n | n | u | u | u
Cc1ccc(Nc2c([N+](=O)[O-])ccc3c2=NC2(CCCCC2)N=3)cc1 | 16µM | n | n | u | n | n
O=C1CC(Nc2ccccc2)C(=O)N1c1ccc(N2CCOCC2)cc1 (stereo not given) | u | n | n | n | n | -104.4
Brc1ccccc1OCCCN1CCOCC1 | n | n | n | n | n | -100
COc1ccc2c(Cl)c(C(=O)N/N=C/c3c(C)[nH]c4ccccc34)sc2c1 | 4.5µM | n | n | 11µM[quencher] | n | n
COc1ccc(C2C(C(C)=O)=C(O)C(=O)N2c2cccnc2)c(OC)c1 (stereo not given) | u | n | n | n | u | u
O=C(NC1CCCCCC1)C1CCN(C(=O)N2CCOc3ccc(Cl)cc32)CC1 | 22µM | n | n | u | u | x
CCc1ccc(-c2nc(SCC(=O)NCC3CCCO3)c(-c3ccc(C)cc3)[nH]2)cc1 (stereo not given) | n | n | n | u | n | x
Cc1ccccc1NC(=O)C1CCCN(S(=O)(=O)c2c(C)noc2C)C1 (stereo not given) | n | n | n | n | n | u
Cc1ccc([N+](=O)[O-])cc1-c1ccc(/C=C(\C#N)c2[nH]nc(N)c2C#N)o1 | 8.9µM | n | n | u | u | n
CCOc1ccc(NS(=O)(=O)c2ccc(NS(=O)(=O)c3ccc(SC)cc3)cc2)cc1 | n | n | n | u | u | n
CC(=O)c1ccc(N2CCN(C(=O)Nc3ccc(C(C)C)cc3)CC2)cc1 | u | n | 0.032µM![quencher] | u | n | x
Oc1ccc(-c2nc3c4c(ncn3n2)-c2ccccc2CC42CCCC2)cc1 | n | n | n | u | 22µM | n
Nc1ccc2oc(-c3cccc4ccccc34)nc2c1 | u | n | n | 16µM[quencher] | n | n
CC(C)=CC(=O)Nc1nnc(-c2ccccc2)s1 | n | n | n | n | n | n
COc1ccc(-n2c(Cc3cccn3C)nnc2SCC(=O)Nc2ccc(F)cc2F)cc1 | n | n | n | n | n | n
COc1ccc(/C=C/C(=O)c2ccc[nH]2)c(OC)c1OC | n | n | n | n | n | u
COc1ccc(-c2nc(SCC(=O)NC3CCCC3)c(-c3ccc(F)cc3)[nH]2)cc1 | u | n | n | 14µM[quencher] | n | x
CC(=O)Nc1ccc(-c2csc(N/N=C\c3ccncc3)n2)cc1 | x | n | n | u | n | x
CNc1ccccc(-c2ccc3cc4c(cc3n2)OCO4)c1=O | 5.01µM | n | n | u | n | -109.0
COc1ccc(C2/C=C\CN(C(=O)c3ccc(C)cc3)CC(=O)N2Cc2ccc(F)cc2)cc1 (stereo not given) | n | n | n | n | n | x
Cc1cccc(NC(=O)NCc2ccc3c(c2)cc(C)n3C)c1 | n | n | n | n | n | -108
COC(=O)c1cc2oc3ccccc3c2n1Cc1nc(-c2ccccc2Cl)oc1C | n | n | u | n | u | x
CCCC(=O)Nc1ccccc1-c1nnn(CC(=O)Nc2ccc(OC)cc2)n1 | n | n | n | n | n | -81
SMILES | Tau fibril ThT | TRb SRC2 PPI | TexasRed fluor | Tau fluor cs | Tau FP inhib | PNC inhibitor
CC(C)S(=O)(=O)c1csc(NC(=O)Nc2cc(Cl)ccc2Cl)c1Cl | n | n | n | u | 22µM | x
O=C(/C=C/c1ccc(OCc2ccccc2)c(OCc2ccccc2)c1)c1cccnc1 | n | n | 1122µM[quencher] | n | n | n
Cc1cccc(NC(=S)NCCSc2ccc(Cl)cc2)c1 | n | n | n | 10µM[quencher] | u | x
CC(C)OCCCN1C(=O)c2[nH]nc(-c3ccccc3O)c2C1c1cccc(OCc2ccccc2)c1 (stereo not given) | n | n | n | n | u | x
Cc1cn(C(=O)c2ccccc2)c(=S)n1-c1ccc(Cl)cc1 | n | n | n | n | n | -100
COc1ccc(N2CC(C(=O)Nc3ccc(N4CCOCC4)cc3)CC2=O)cc1 (stereo not given) | u | n | n | n | n | -113
COC(=O)c1sccc1NC(=O)c1sccc1C | n | n | n | n | n | -100.0
Cc1ccc(NC(=S)Nc2ccc(C(C)C)cc2)cc1S(=O)(=O)N1CCCCCC1 | n | n | n | 7.9µM[quencher] | 13µM | n
O=c1[nH]c(Cl)nc2c1ncn2C1OC(CO)C(O)C1O (stereo not given) | n | n | n | n | n | x
O=C(COC(=O)c1cn(-c2ccccc2)nc1-c1ccc(F)cc1)Nc1ncc(Cl)cc1Cl | n | n | n | u | n | n
O=C(Nc1ccc(Cl)c(Cl)c1)Nc1ccccc1O | u | n | n | 13µM[quencher] | n | x
COc1cc2c(cc1OC)C(C1C(=O)CC(C)(C)CC1=O)N(C(=O)CCl)CC2 (stereo not given) | n | n | n | n | n | -80
Cc1ccc(NS(=O)(=O)N(C)C)cc1 | n | n | n | n | n | -100
C=CCNC(=S)Nc1c(C(=O)OC)[nH]c2cc(OC)ccc12 | n | n | n | n | u | x
COc1cc(/C=N/NS(=O)(=O)c2ccc(C(C)(C)C)cc2)cc([N+](=O)[O-])c1O | u | n | n | n | n | x
Cc1ccc(OCc2nnc(SCC(=O)Nc3cccc4ccccc34)n2-c2ccccc2)cc1 | n | n | n | n | n | -119
CN(C)S(=O)(=O)c1cccc(NC(=O)COC(=O)c2ccc3c(c2)OCO3)c1 | n | n | n | n | n | n
COc1ccc(NC(=O)CSc2nc3c(c(-c4cccs4)c2C#N)CN(C)CC3)cc1OC | 25µM | n | n | 25µM[quencher] | u | n
COc1cc(S(=O)(=O)N2CCN(c3ccc(F)cc3)CC2)ccc1Cl | n | n | n | u | n | u
CCn1c(O)c(/C=C/C=C/C=Nc2ccccc2)sc1=S | u | n | n | n | n | x
CCCCC/C=C\C/C=C\C/C=C\C/C=C\CCCC(=O)O[C@H](COCCCCCCCCCCCCCCCC)COP(=O)([O-])OCC[N+](C)(C)C | n | n | n | n | n | x
O=C(/C(N=Nc1cccc([N+](=O)[O-])c1)=C(/O)c1ccc(Br)cc1)C(F)(F)F | 25µM | n | n | 16µM[quencher] | n | x
CCc1cc(-c2n[nH]c(C)c2-c2ccc3c(c2)OCCO3)c(O)cc1O | u | n | n | 10µM[quencher] | n | x
O=c1[nH]nc(Cc2ccc(Cl)cc2Cl)c2ccccc12 | n | n | n | n | n | n
CCOc1ccc(NCC(=O)N/N=C/C=C/c2ccccc2)cc1 | 11µM | n | n | u | n | n
Cc1nn(-c2ccccc2)c(N)c1N=Nc1ccc2ccccc2c1 | 5µM | n | n | 16µM[quencher] | n | n
O=C(CN1C(=O)C2CCCCN2C(=O)c2ccccc21)Nc1ccc(F)cc1 (stereo not given) | n | n | n | n | n | x
CSc1nc2c(ccc3ccccc32)o1 | n | n | n | n | n | n
O=C(Nc1cccc(F)c1)c1ccc2c(c1)N(Cc1ccccc1)C(=O)c1ccccc1S2(=O)=O | n | n | n | u | 14µM | x
O=C(CSc1ncc(S(=O)(=O)c2ccc(Br)cc2)c(=O)[nH]1)NCc1ccc(Cl)cc1 | u | n | n | n | n | x
